Screening data from PubChem BioAssay.
Most compounds without a hit are left out; they make up all but 2.6% or so of the library.
FH mod: Identification of activators of human fumarate hydratase by quantitative high-throughput screening; Fumarate hydratase, mitochondrial (Homo sapiens), P07954; FH coupled MDH/diaphorase resazurin fluorescence, 15 min; Potency, µM (doses to about 79.9 µM), hits mostly inhibitors; 54,000 compounds, 0.22% hits; also: the screen sought activators but most active calls are inhibition curves; nearly all actives have a fitted effect of over 45% in size
NTMT1 inh: NTMT1 methyltransferase inhibition; Q9BV86; NTMT1 MTase-Glo SAH luminescence, purified enzyme; Potency, µM (top dose mostly 114 µM), actives largely listed as inhibitors; 59,000 compounds, 2.5% hits; AID 1645870; also: nearly all actives have a fitted effect of over 65% in size
Target sequence (Q9BV86 whole entry, looked up): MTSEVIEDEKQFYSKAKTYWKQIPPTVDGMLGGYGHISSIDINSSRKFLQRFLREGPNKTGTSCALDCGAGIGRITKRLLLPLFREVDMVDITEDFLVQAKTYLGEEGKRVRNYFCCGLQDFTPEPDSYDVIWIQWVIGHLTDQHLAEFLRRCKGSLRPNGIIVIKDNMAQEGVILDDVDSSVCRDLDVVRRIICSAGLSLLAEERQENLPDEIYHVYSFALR
HTT-AS promoter: HTT-AS promoter activation; HEK293 HTT-AS promoter firefly luciferase reporter, 24 h; response scale: percent change from vehicle, -100% = no light; Potency, µM (series often up to 57.5 µM), actives largely listed as activators; 48,000 compounds, 0.24% hits; also: nearly all actives have a fitted effect of over 55% in size
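Firefly luciferase signal from promoter-reporter HEK293 cells was scaled between vehicle (0%) and zero RLU (-100%). Compounds were tested at final concentrations of up to 57.5 uM over 24 h at 37 degrees C. PTC124 at 50 uM final served as control inhibitor.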
HTT promoter inh: HTT promoter inhibition; AID 1508623; 48,000 compounds, 0.93% hits; Potency, µM (titrated, usually from 57.5 µM), most hits filed as inhibitors; HEK293 HTT promoter firefly luciferase reporter, 24 h; also: nearly all actives have a fitted effect of over 50% in size
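HEK293 cells carrying firefly luciferase reporters were seeded at 2,500 per well in Opti-MEM and cultured for 24 h. They were then treated with compounds at up to 57.5 uM final for 24 h at 37 degrees C before Dual-Glo luminescence readout.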
Hits are given with their value; 0 = inactive; ? = inconclusive; - = no result shown; ! = a repeat was not active; [ ] = dose if it differs, or a comment. Calls follow the shape of the dose curve; as a rule, active = well fitted curve in the direction sought with a large enough effect; inconclusive = small, poorly fitted or top-dose-only effect, or another doubt; inactive = no such curve, though single readings can be large; an effect the other way counts as inactive or inconclusive.

SMILES	FH mod	NTMT1 inh	HTT-AS promoter	HTT promoter inh
COc1ccc(C(=O)/C=C/c2cn(CC(O)CN3CCCCCC3)c3ccccc23)cc1OC (configuration not stated)	0	44.7µM	0	0
Cc1ccc(NC(=O)c2cnc3cc(C)ccn3c2=O)c(C)c1	0	0	3.55µM	0
Cc1cc(C)cc(NC(=O)N2CCC(N3CCCCC3)CC2)c1	0	89µM	0	0
COc1ccc(-c2cc(C(C)=O)c(C)n2CCC(=O)Nc2cc(Cl)ccc2C)cc1	0	89µM	0	0
COc1ccc(CCNC(=O)CCc2c(C)nc3cc(-c4cccc(F)c4)nn3c2C)cc1OC	0	89µM	0	?
CCC(C)/C=C(C)/C=C/c1cc2c(cn1)C(=O)C(C)(OC(C)=O)C(O)=C2Cl (configuration not stated)	0	0	-	-
CCOC(=O)c1cc(-c2ccccc2)n(CC(=O)NC(C)c2ccccc2)c1C (configuration not stated)	0	0	0	0
c1cncc(CNc2ncnc3ccc(-c4ccco4)cc23)c1	-	0	-	-
COc1ccc(NS(=O)(=O)c2ccc(N3CCCCS3(=O)=O)cc2)cc1Cl	0	0	0	14µM
COc1ccc(-c2noc(N3CCC(C(=O)N4CCN(c5cccc(OC)c5)CC4)CC3)n2)cc1	0	0	0	2.24µM
N#Cc1cc(NC(=O)C(=O)O)c(Cl)c(NC(=O)C(=O)O)c1	0	15.8µM	0	0
O=C(Nc1ccc(Br)cc1)C1CCCN1S(=O)(=O)c1ccc(F)cc1 (configuration not stated)	0	0	0	35µM
C=CCNC1=C2CC(C)CC(OC)C(O)C(C)/C=C(\C)C(OC(N)=O)C(OC)/C=C/C=C(\C)C(=O)NC(=CC1=O)C2=O (configuration not stated)	-	0	-	-
Fc1ccc(-n2ncc3c(NCCCc4ccccc4)ncnc32)cc1	0	0	8.9µM	0
COc1cccc(CN2CCc3nc(N4CCN(C)CC4)ncc3C2)c1	0	0	0	0
Cc1ccc([S+](=O)([O-])n2cc(-c3ccc(-c4ccccc4)cc3)c3ccccc32)cc1	-	0	-	-
COC1CC(=O)C23C(=O)NC(Cc4c[nH]c5ccccc45)C2C(C)C2(C)OC2C3/C=C/CC(C)CC1O (configuration not stated)	0	0	-	-
O=S(=O)(Nc1ccc(O)c(Sc2nc3ccccc3s2)c1)c1cc(Cl)ccc1Cl	16µM	0	0	?
CCN1CCN(Cc2ccc(-c3cc4c(N[C@H](C)c5ccccc5)ncnc4[nH]3)cc2)CC1	0	22µM	0	?
OCCCc1ccccc1	0	0	0	0
O=c1c(O)c(-c2ccc(O)cc2O)oc2cc(O)cc(O)c12	0	44.7µM!	0	0
COC(=O)c1ccc(=O)c2nc3/c(=C/O)c(O)cc(=O)c3[nH]c12	0	35µM	-	-
CCc1ccc(S(=O)(=O)N(C(=O)c2ccncc2)c2ccc3oc(C)c(C(=O)OC)c3c2)cc1	0	0	0	13µM
CCCNC(=O)c1cnn2c(C)c(Cc3c(C)cc(C)cc3C)c(C)nc12	0	0	0	5µM
Cn1ccc2cc3c(cc21)CCN3C(=O)Nc1cccnc1	?	79µM!	?	0
SMILES	FH mod	NTMT1 inh	HTT-AS promoter	HTT promoter inh
O=C(NCCc1ccccc1)c1ccc(CSc2nc3cccnc3n2Cc2ccccc2F)cc1	?	0	0	0
CCc1ccc(CN2CCc3nc(Nc4ccc5c(c4)OCCO5)ncc3C2)cc1	?	89µM	0	0
CN(C)c1ccc(Nc2c3ccc(NC(=O)CCN4CCCC4)cc3nc3cc(NC(=O)CCN4CCCC4)ccc23)cc1	0	6.3µM	-	-
COc1cccc(CNC(=O)C2CCCN(S(=O)(=O)N(C)c3ccc(F)cc3)C2)c1OC (configuration not stated)	0	0	0	25µM
N[C@@H](CCNCc1ccc(Cl)cc1)C(=O)N1CCCCC1	0	0	-	-
CC1CCN(c2nc3ccc(C(=O)NC(C)C)cc3s2)CC1	0	?	?	0
CCOC(=O)c1c(-c2ccccc2)csc1NC(=O)c1cc(-c2cccc(Cl)c2)on1	0	0	0	0
C/C(=C/CO)CC[C@H]1[C@]2(C)C[C@H](O)CC(C)(C)[C@H]2CC[C@]1(C)O	0	0	-	-
O=C1CCCC2=C1C(c1[nH]ncc1Cl)N=C(Nc1nc3cc([S+](=O)([O-])N4CCCC4)ccc3o1)N2 (configuration not stated)	-	0	-	-
Cc1cc(C)cc(NS(=O)(=O)c2ccc(-n3cccn3)cc2)c1	0	0	0	?
CCC(C(C)O)n1ncn(-c2ccc(N3CCN(c4ccc(OCC5COC(Cn6cncn6)(c6ccc(F)cc6F)C5)cc4)CC3)cc2)c1=O (configuration not stated)	0	0	-	-
CC1CCC/C=C/C(=O)c2c(O)cc(O)cc2CC(=O)O1 (configuration not stated)	0	0	-	-
COc1ccc(-c2noc(CSc3nc(N)cc(=O)[nH]3)n2)cc1	0	0	0	22.4µM
COc1ccc(CNC(=O)c2cnn(-c3ccc(F)cc3)c2-n2cccc2)cc1	0	0	0	0
CCc1ccc(CN(C(=O)c2cc3ccccc3oc2=O)C2CCS(=O)(=O)C2)cc1 (configuration not stated)	0	0	3.55µM	0
C=C(C)C1CCC(C)C12CC(O)C1(C)OC1C2OC(=O)C(N)CCC(=O)O (configuration not stated)	0	0	-	-
Cc1ccc(CNC(=O)c2c(C)oc3ncnc(N4CCOCC4)c23)cc1	0	0	0	0
COc1ccc(CNC(=O)c2nc(Cn3nc(C)c(Br)c3C)no2)cc1OC	0	89µM	0	0
Cc1cccc(NC(=O)c2c(NC(=O)c3ccccc3)sc3c2CCCC3)c1	0	45µM	0	0
C/C=C(/C)C(=O)OC1CC(C)(C)CC2C3=CCC4C5(C)CCC(O[C@@H]6O[C@H](C(=O)O)[C@@H](O)[C@H](O)[C@H]6O[C@@H]6O[C@H](CO)[C@H](O)[C@H](O[C@@H]7OC[C@H](O)[C@H](O)[C@H]7O[C@@H]7O[C@H](CO)[C@@H](O)[C@H](O)[C@H]7O)[C@H]6O)C(C)(C)C5CCC4(C)C3(C)C(O)C(O)C12CO (some centres not stated)	0[13.5 µM]	0[6.45 µM]	-	-
COc1ccc(CNc2nc(N(CCO)CCO)nc3c2ncn3C(C)C)cc1	0	0	-	-
O=C(Nc1noc2ccccc12)c1cccc(F)c1	0	?	2µM	0
NC(=O)CC[C@@H](N)C(=O)O	0	0	0	0
NCCS	0	32µM	0	0
COc1cc(C(=O)NS(=O)(=O)c2ccccc2C)ccc1Cc1cn(C)c2ccc(NC(=O)OC3CCCC3)cc12	0	71µM	0	?
CCc1ccc(-c2nn(-c3ccc(OC)cc3)c3c2cnc2ccc(OC)cc23)cc1	?	0	0	0
N[C@@H](Cc1ccc(O)c(O)c1)C(=O)O	0	0	0	0
NNc1nncc2ccccc12	0	?	7.7µM	0
